{"source": "ChEMBL document CHEMBL3988442", "about": "“University of Dundee, Small-Polar-MMV Screening Library” (2021)", "data": [{"molecular_target": "T1, Arginase-2, mitochondrial (Homo sapiens) (UniProt P78540)", "T1 sequence (whole entry)": "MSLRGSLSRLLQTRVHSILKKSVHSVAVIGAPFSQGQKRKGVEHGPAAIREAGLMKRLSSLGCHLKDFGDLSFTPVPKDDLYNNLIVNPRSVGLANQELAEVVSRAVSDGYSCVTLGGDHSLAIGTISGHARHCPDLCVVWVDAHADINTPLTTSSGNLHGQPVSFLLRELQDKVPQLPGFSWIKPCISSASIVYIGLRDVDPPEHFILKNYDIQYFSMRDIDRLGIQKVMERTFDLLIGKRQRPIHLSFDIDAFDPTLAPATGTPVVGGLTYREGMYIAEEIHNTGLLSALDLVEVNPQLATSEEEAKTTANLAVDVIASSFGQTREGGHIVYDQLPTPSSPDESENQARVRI", "test": "in vitro enzyme assay to detect the production of urea directly proportional to the activity of Arginase II", "assay_type": "functional", "design": "scale not given: in the data most compounds retested in dose-response had high values", "conditions": "30 µM", "units": {"Percent Effect": "%"}, "values": [{"compound": "COc1cc(C(=O)N(CCC#N)Cc2ccccn2)ccc1C", "Percent Effect": 2.7}, {"compound": "Cc1cc(NC(=O)C2CN(Cc3ccccc3)CCO2)ccn1", "note": "(configuration not stated)", "Percent Effect": 3.78}, {"compound": "O=c1[nH]c2c(c(=O)n1C1CCCCC1)CCC2Nc1ccc(Cl)cc1", "note": "(configuration not stated)", "Percent Effect": -2.7}, {"compound": "COc1ccc(C(=O)N2C[C@@H](C(=O)O)[C@H](c3cccc(F)c3)C2)c(O)c1", "Percent Effect": 7.03}, {"compound": "Cc1nn(C)c2c(=O)n(C(C)C)c(NCCc3ccccc3)nc12", "Percent Effect": 8.11}, {"compound": "CCC(C(=O)NCc1ccncc1)N(c1cccc(Cl)c1)S(C)(=O)=O", "note": "(configuration not stated)", "Percent Effect": -13.5}, {"compound": "CNC(=O)[C@H]1C[C@@H]2CN(C(=O)c3occc3C)C[C@@H]2N1S(C)(=O)=O", "Percent Effect": 2.7}, {"compound": "Cc1nc(NCC2CC2)nc2c1COCC21CCN(C(=O)C(C)(C)C)C1", "note": "(configuration not stated)", "Percent Effect": 8.11}, {"compound": "CN1CCN(C(=O)Cn2ccc3c(Cl)cccc32)CC1", "Percent Effect": 4.87}, {"compound": "Cc1noc(C)c1CN1CCC[C@]2(C[C@@H](Oc3ccccn3)CO2)C1", "Percent Effect": -26.5}, {"compound": "CC1=Nc2c(c(=O)[nH]n2C2CCCCC2)C(c2ccc(C(=O)O)cc2)S1", "note": "(configuration not stated)", "Percent Effect": 5.95}, {"compound": "O=C([C@@H]1CCO[C@@H]2CCN(CCc3ccccc3)C[C@@H]21)N1CCCC1", "Percent Effect": 11.3}, {"compound": "COc1ccc2c(c1)OCC(CNC(=O)c1cnc(NC(C)C)nc1)C2", "note": "(configuration not stated)", "Percent Effect": 2.7}, {"compound": "CCCS(=O)(=O)CC(=O)N1CCCC1c1noc(C2CC2)n1", "note": "(configuration not stated)", "Percent Effect": 7.03}, {"compound": "OCCN1CCC(c2cncc(-c3cccc(Cl)c3)n2)CC1", "Percent Effect": -3.78}, {"compound": "CN(Cc1cccnc1)C1CC2(CCN(Cc3ccccn3)CC2)C1", "Percent Effect": 2.7}, {"compound": "Cc1ccoc1CNCc1nnc2n1CC(C(F)(F)F)CC2", "note": "(configuration not stated)", "Percent Effect": 3.78}, {"compound": "CN(Cc1ccncc1)C1CC2(CCN(Cc3ccccn3)CC2)C1", "Percent Effect": 5.95}, {"compound": "CCS(=O)(=O)CC(=O)N1CCCC1c1noc(C2CC2)n1", "note": "(configuration not stated)", "Percent Effect": 2.7}, {"compound": "CNC(=O)[C@H]1C[C@@H]2CN(C(=O)c3ccc(C)o3)C[C@@H]2N1S(C)(=O)=O", "Percent Effect": 1.62}, {"compound": "Cn1cc(CN2C[C@@H]3COC[C@]3(C(=O)NCCc3ccccc3)C2)cn1", "Percent Effect": 12.4}, {"compound": "CCC(C(=O)NCc1ccccn1)N(c1cccc(C)c1)S(C)(=O)=O", "note": "(configuration not stated)", "Percent Effect": 9.19}]}]}
